Cruzain Triton – qHTS Assay for Promiscuous and Specific Inhibitors of Cruzain (with detergent); Cruzipain (Trypanosoma cruzi), P25779; purified cruzain, Z-FR-AMC fluorescence, 0.01% Triton; Potency, µM, inactives show max response, negative = inhibition, actives largely listed as inhibitors; 200,000 compounds, 0.43% hits; AID 1478, 2009;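 also: plate controls were neutral wells for no effect and buffer without enzyme for full effect; nearly all actives have a fitted effect of over 40% in size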
Target sequence (P25779 123-467 limits assumed): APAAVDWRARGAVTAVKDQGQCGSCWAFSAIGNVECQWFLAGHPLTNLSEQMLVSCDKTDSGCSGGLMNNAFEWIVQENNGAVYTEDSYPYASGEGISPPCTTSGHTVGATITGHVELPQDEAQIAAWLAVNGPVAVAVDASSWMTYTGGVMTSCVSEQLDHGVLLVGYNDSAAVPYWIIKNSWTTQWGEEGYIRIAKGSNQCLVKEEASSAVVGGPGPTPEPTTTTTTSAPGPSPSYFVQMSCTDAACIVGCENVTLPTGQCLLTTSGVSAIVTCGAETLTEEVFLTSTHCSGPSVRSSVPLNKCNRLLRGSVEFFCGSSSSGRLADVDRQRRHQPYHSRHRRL
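Sodium acetate buffer (100 mM, pH 5.5) containing 5 mM DTT and 0.01% Triton X-100 hosted 1.5 nM cruzain and test compound for 15 min at room temperature. Cleavage of 2 uM Z-FR-AMC was then tracked by fluorescence.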
Cruzain inh noDet – qHTS Assay for Promiscuous and Specific Inhibitors of Cruzain (without detergent); 200,000 compounds, 2.3% hits; AID 1476, 2009; Potency, µM, without a hit: max response, negative = inhibition, usual class: inhibitors; purified cruzain, Z-FR-AMC fluorescence, no detergent; Cruzipain (Trypanosoma cruzi), P25779;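 also: plate controls were enzyme without inhibitor for no effect and buffer without enzyme for full effect; nearly all actives have a fitted effect of over 40% in size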
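Purified cruzain at 1.5 nM, pre-incubated 15 min with compound at room temperature in 100 mM sodium acetate pH 5.5, 5 mM DTT, 0.00005% Triton X-100. Reaction started with 2 uM Z-FR-AMC; AMC fluorescence increase over 60 s gives rate.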
* = called active by the depositor; ? = inconclusive. Shown are actives, neighbours in structure and some others; about 2.4% of the full set was active somewhere. Calls follow the shape of the dose curve; as a rule, active = well fitted curve in the direction sought with a large enough effect; inconclusive = small, poorly fitted or top-dose-only effect, or another doubt; inactive = no such curve, though single readings can be large; an effect the other way counts as inactive or inconclusive. Potency is read from the fitted curve at half-maximal effect.

SMILES	Cruzain Triton	Cruzain inh noDet
O=C(CCC(=O)c1ccc(F)cc1)Nc1ccccc1Cl	-3%	-10%
COc1ccc(C2=Nn3c(nnc3-c3ccccc3)SC2)cc1OC	7%	-2%
CSc1ccc(Cl)c(C(=O)NCc2ccco2)c1	?	20µM*
O=C(C1=NN(c2ccccc2)C2C(=O)N(c3ccc(Cl)cc3)C(=O)C12)c1ccccc1 (stereo not given)	-2%	10µM*
CN(C)c1ccc(NC(=S)NC(=O)/C=C/c2ccc(Cl)cc2)cc1	5%	5µM*
COc1ccc(C(=O)/C=C/c2cn(CC(O)CN3CCc4ccccc43)c3ccccc23)cc1OC (stereo not given)	-5%	-26%
CC(C)C[C@@H](CC(=O)N[C@@H](CCCN)CC(=O)N[C@@H]1CCNC[C@H]1C(=O)N[C@H](CC(=O)N[C@@H](CCC(=O)O)CC(=O)O)Cc1ccccc1)NC(=O)[C@@H]1CCCC[C@H]1N	1%	-3%
CCOc1ccc(N(CC)S(=O)(=O)N2CCCC(C(=O)Nc3ccc(OC)c(OC)c3)C2)cc1 (stereo not given)	2%	?
CCOc1ccc(NC(=O)Cn2c(=O)n(CC(=O)NCCc3ccccc3)c(=O)c3sccc32)cc1	-3%	-1%
COC(=O)c1sc(NC(=O)COc2cccc3ccccc23)nc1C	5%	?
COc1ccc(-c2nc3c4ccccc4n(CC(=O)N4CCN(c5ccccc5OC)CC4)c(=O)n3n2)cc1	1%	-1%
O=C1c2ccccc2C(=O)N1c1cccc(-c2csc(Nc3ccc4c(c3)OCO4)n2)c1	0%	5µM*
COCCN1C(=O)c2[nH]nc(-c3ccccc3O)c2C1c1ccc(OCc2ccccc2)c(OC)c1 (stereo not given)	-7%	-26%
Cc1ccc(-n2nnc(-c3nsc(NC(=O)c4cccc(Cl)c4)n3)c2C)cc1C	5%	?
Cc1ccc(-c2csc(/C(C#N)=C/Nc3ccccc3SC(F)(F)F)n2)cc1	0%	10µM*
COc1ccc(N2CCN(CCNC(=O)CCNS(=O)(=O)c3cccs3)CC2)cc1	2%	-7%
CC1=C(c2ccc(C)cc2)S(=O)(=O)N(Cc2ccc(C(=O)Nc3ccccc3C)cc2)C1=O	-4%	?
CCOC(=O)C1=C(N)n2c(s/c(=C\c3ccco3)c2=O)=C(C(=O)OCC)C1c1ccco1 (stereo not given)	-6%	7.9µM*
Cc1ccc(NC(=O)CSC2=Nc3ccccc3C3=NC(Cc4ccccc4)C(=O)N23)cc1C (stereo not given)	-6%	-21%
CC(C(=O)Nc1cc([N+](=O)[O-])ccc1Cl)N1CCN(c2ccccc2)CC1 (stereo not given)	-2%	1%
CCc1cc2c(N=Nc3c(O)[nH]c4ccccc34)ncnc2s1	-1%	-14%
CCN(CC)S(=O)(=O)c1ccc(Cl)c(NC(=O)COc2ccc(OC)cc2[N+](=O)[O-])c1	-2%	13µM*
Cc1ccc(NC(=O)CSc2nc(-c3ccco3)nc3cc(=O)[nH]n23)cc1	0%	2%
FC(F)(F)c1cnc(Sc2nnc(-c3cccs3)n2CC2CCCO2)c(Cl)c1 (stereo not given)	1%	-10%
COc1cc(N=c2ssnc2Cl)cc(OC)c1	-12%	16µM*
SMILES	Cruzain Triton	Cruzain inh noDet
COc1ccc(/C=N/n2cc(-c3ccccc3)nc2N)cc1	-5%	?
O=C(Nc1cccc(-c2nc3ccccc3[nH]2)c1)c1cccc(NC(=O)c2ccco2)c1	10µM*	5µM*
O=c1[nH]c(CN2CCc3ccccc32)nc2scc(-c3cccs3)c12	-6%	10µM*
COc1cc(Cl)c(C)cc1NC(=O)CC1Oc2ccccc2NC1=O (stereo not given)	0%	-1%
Cc1cccc2cc(C#N)c(SCC(=O)N3CCC(C)CC3)nc12	-11%	-13%
COc1ccc(-c2nn(-c3ccccc3)cc2/C=N/NC(=O)c2cccc(S(=O)(=O)Nc3ccccc3OC)c2)cc1	-7%	10µM*
CCc1ccc2oc(C(=O)N(Cc3cccc(Cl)c3)Cc3ccco3)c(C)c2c1	-4%	?
CCCCn1c(CCNC(=O)c2ccc(F)cc2)nc2ccccc21	7.1µM*	9%
Nc1nnc(SCC(=O)c2ccccc2)s1	2%	-10%
COc1ccc(-c2onc(C)c2C)cc1S(=O)(=O)N1CCc2ccccc21	4%	8%
c1coc(C2Nc3cccc4cccc(c34)N2)c1	-11%	7.9µM*
Cc1cccc(Nc2nnc(SCC(=O)NC(=O)Nc3ccc4c(c3)OCCO4)s2)c1	-2%	16µM*
Cc1cc(C)c(NC(=O)c2sc3nc(C)cc(C)c3c2NC(=O)c2ccccc2)c(C)c1	0%	-3%
COc1ccc(-c2cc3ccccc3c(=O)o2)cc1	0%	23%
CCOC(=O)c1sc(NC(=O)CSc2nc3c(c(=O)n2-c2ccc(F)cc2)SCC3)c(C(=O)OCC)c1C	-3%	25µM*
CC1CCc2cc(F)ccc2N1C(=O)CSc1nnc2c3cc(F)ccc3n(C)c2n1 (stereo not given)	-6%	8%
CCc1ccc(NC(=O)Cn2c(=O)n(CCCC(=O)NCc3ccccc3Cl)c(=O)c3ccccc32)cc1	1%	-9%
Cc1ccc2cc(CN(C)C(=O)c3cccc(Cl)c3)c(=O)[nH]c2c1	-3%	-12%
CCc1ccc(S(=O)(=O)N(C(=O)Oc2ccccc2)c2ccc3oc(C)c(C(=O)OC)c3c2)cc1	-2%	?
COc1ccc2c(c1)CCc1c(C(=O)Nc3cc(OC)c(Cl)cc3OC)noc1-2	-2%	-11%
CCc1ccc(C2CC(=O)c3c([nH]c(C(=O)OC4CCC(C)CC4)c3C)C2)cc1 (stereo not given)	-2%	-12%
Cc1ccc(S(=O)(=O)N2CCCOC2CNC(=O)C(=O)NCCc2c[nH]c3ccccc23)cc1 (stereo not given)	-5%	?
CC(=O)c1ccc(NC(=O)Cn2c3ncccc3c(=O)n2-c2ccc(C)cc2)cc1	-6%	-10%
Cc1ccc(NC(=S)N(Cc2cccs2)Cc2cc3cc(C)ccc3[nH]c2=O)cc1	-6%	16µM*
O=C(CSc1cn(CC(=O)N2CCCCC2)c2ccccc12)Nc1ccccc1F	-5%	-9%
SMILES	Cruzain Triton	Cruzain inh noDet
Cc1ccc(C)c(CN2C(=O)C3(c4ccccc42)N(c2cccc(C(F)(F)F)c2)C(=O)CS3(=O)=O)c1 (stereo not given)	-6%	1.3µM*
CCc1ccc(C2C(C#N)=C(N)SC(N)=C2C#N)s1	-27%	16µM*
COc1ccccc1NC(=O)c1nc[nH]c1C(=O)Nc1ccccc1OC	5%	10µM*
O=C(CSCc1ccc(F)cc1)N1CCc2c([nH]c3ccccc23)C1c1ccccc1 (stereo not given)	4%	-80%
COc1ccc(-c2csc3nc(C)n(-n4cccc4)c(=O)c23)cc1OC	-5%	8%
CC(=O)c1cccc(NC(=O)CSc2nnc3ccc(-c4ccc(Cl)cc4)nn23)c1	2%	11%
OCCNc1nc(Nc2ccccc2)nc2ccccc12	?	16µM*
COc1ccc(NC(=O)COC(=O)CNC(=O)c2cc(OC)c(OC)c(OC)c2)cc1	-6%	-10%
Cc1csc2nc(-c3ccc(NS(=O)(=O)c4cc(F)ccc4F)cc3)cn12	-4%	32µM*
C=C(C[C@]1(C(=O)OC)CC2(CC=C(C)C)C(=O)C(C(=O)CC(C)C)=C(O)C(CC=C(C)C)(C1)C2=O)C(=O)OC (stereo not given in full)	-3%	?
Cc1ccc(C)c(N2CCN(C(=O)CCc3c(C)nn(-c4ccc(N5CCCC5)nn4)c3C)CC2)c1	-4%	25%
Cc1ccc(S(=O)(=O)N/N=c2\oc3ccccc3cc2C(=O)Nc2cccc(C)c2)cc1	-2%	7.9µM*
CCOc1ccc(C2Nc3ccc4ccccc4c3-c3c2c(=O)oc2ccccc32)cc1 (stereo not given)	-13%	7.9µM*
Cc1cc2nc(NC3=NCN(CCN4CCOCC4)CN3)nc(C)c2cc1C	-7%	-6%
O=C(NCC(c1ccc2c(c1)OCO2)N1CCOCC1)C(=O)Nc1ccc(Cl)cc1 (stereo not given)	4%	2%
CC(NC(=O)c1ccccc1)C(=O)OCC(=O)N1c2ccccc2Sc2ccccc21 (stereo not given)	?	-5%
CCOC(=O)CC(=O)CSc1nc2sc(C)cc2c(=O)n1Cc1ccco1	-6%	-16%

High-throughput results deposited in PubChem by National Center for Advancing Translational Sciences (NCATS).
